{"source": "PubChem BioAssay (EPA / NIEHS)", "note": "Where “and” joins values, the source holds several entries; their conditions need not be identical. Identical values can stand only once. Calls of active or inactive are those of the source. How the source made its calls: active means hit-call score of the fitted dose curve at least 0.9, where 1 is the maximum; inactive means score below 0.9."}
{"experiment": "BSK_LPS_PGE2: BioMAP Diversity Plus: LPS Assay for Prostaglandin E2 (PGE2) Biomarker Activity (AID 2283082)", "conditions": "primary human HUVEC with PBMC; actives raise or lower the signal", "experimental": "BSK_LPS is a cell-based, multiplexed-readout assay that uses umbilical vein endothelium and peripheral blood mononuclear cells, a human vascular primary cell co-culture, with measurements taken at 24 hours after chemical dosing in a 96-well plate.BSK_LPS_PGE2 is an assay component measured in the BSK_LPS assay. It measures PGE2 antibody related to regulation of gene expression using ELISA technology.Data from the assay component BSK_LPS_PGE2 was analyzed into 1 assay endpoint. This assay endpoint, BSK_LPS_PGE2, was analyzed with bidirectional fitting relative to DMSO as the negative control and baseline of activity. Using a type of binding reporter, gain or loss-of-signal activity can be used to understand changes in the signaling as they relate to the gene PTGER2. Furthermore, this assay endpoint can be referred to as a primary readout, because this assay has produced multiple assay endpoints where this one serves a signaling function. To generalize the intended target to other relatable targets, this assay endpoint is annotated to the gpcr intended target family, where the subfamily is rhodopsin-like receptor.\nThe levels of cell surface (or secreted, indicated by the prefix \"s\") biomarker endpoints were measured by ELISA. Overt cytotoxicity to cells in confluent adherent cultures (all systems other than the BT system) was assessed by measuring total protein levels using sulforhodamine B (SRB) staining in parallel cultures at the time of biomarker measurements, indicated as SRB endpoints. For proliferation assays for adherent cell types, individual cell types are cultured at sub-confluence and relative cell numbers quantified by SRB staining at time points optimized for each system (48 h: 3C and CASM3C systems; 72 h: BT and HDF3CGF systems; 96 h: SAg system). SRB was performed by staining cells with 0.1% SRB after fixation with 10% TCA and reading wells at 560 nm.Viability and proliferation of PBMC (T cells) was quantified by Alamar Blue reduction for the SAg and BT systems. For PBMC viability (referred to as PBMC Cytotoxicity within the assay endpoint names), cells were plated (75,000/well in a 96-well plate) and then chemical samples added for 1 h before addition of activators, SEB and TSST-1 (20 ng/mL final concentration each). Cells were incubated for 90 h. Then, Alamar Blue (20 uL/well) (Invitrogen, Cat DAL1100) was added for 6 h, and the plates were read with a fluorescence microplate reader at 546/580 nm (excitation/emission). For PBMC proliferation, cells were plated and activated as above but incubated for only 16 h prior to addition of Alamar Blue. Plates were read after 6 h."}
{"smiles": "CC(C)(COC(=O)c1ccccc1)COC(=O)c1ccccc1", "outcome": "inactive"}
{"smiles": "CC(C)c1ccc(C(C)C)cc1", "outcome": "inactive"}
{"smiles": "O=C=NC1CCC(CC2CCC(N=C=O)CC2)CC1", "note": "(stereo not given)", "outcome": "inactive"}
{"smiles": "CCC(=O)OCc1ccccc1", "outcome": "inactive"}
{"smiles": "CCCCC/C=C/C=C/C=O", "AC50": "25.3 µM (active)"}
{"smiles": "O=C(O)c1cn(-c2ccc(F)cc2)c2cc(N3CCNCC3)c(F)cc2c1=O", "outcome": "inactive"}
{"smiles": "CCCCCCCCCC=O", "outcome": "inactive"}
{"smiles": "Nc1cc([N+](=O)[O-])ccc1O", "AC50": "3.97 µM (active) and 6.28 µM (active)"}
{"smiles": "Cc1cc(C2(c3cc(C)c(O)cc3C)OS(=O)(=O)c3ccccc32)c(C)cc1O", "outcome": "inactive"}
{"smiles": "N#Cc1ccc(CC(=NNC(=O)Nc2ccc(OC(F)(F)F)cc2)c2cccc(C(F)(F)F)c2)cc1", "AC50": "2.68 µM (active)"}
{"smiles": "CNC[C@H](O)c1cccc(O)c1", "AC50": "0.167 µM (active)"}
{"smiles": "CC(=O)O[C@]1(C(C)=O)CC[C@H]2[C@@H]3C[C@H](C)C4=CC(=O)CC[C@]4(C)[C@H]3CC[C@@]21C", "outcome": "inactive"}
{"smiles": "CC(=O)/C=C/C1=C(C)CCCC1(C)C", "outcome": "inactive"}
{"smiles": "O=P(c1ccccc1)(c1ccccc1)c1ccccc1", "outcome": "inactive"}
{"smiles": "O=C1OC2(c3cc(Br)c(O)c(Br)c3Oc3c2cc(Br)c(O)c3Br)c2c(Cl)c(Cl)c(Cl)c(Cl)c21", "AC50": "3.33 µM (active)"}
{"smiles": "O=C(O)c1cn(C2CC2)c2cc(N3CCNCC3)c(F)cc2c1=O", "outcome": "inactive"}
{"smiles": "COC(=O)c1ccc(C)cc1", "outcome": "inactive"}
{"smiles": "CC(=O)Nc1ccccc1O", "outcome": "inactive"}
{"smiles": "c1ccc2c(c1)c1cccc3ccc4cccc2c4c31", "outcome": "inactive"}
{"smiles": "CCc1c(C)cc(N)c(CC)c1N", "outcome": "inactive"}
{"smiles": "O=C(O)c1ccc([N+](=O)[O-])cc1", "outcome": "inactive"}
{"smiles": "CCCCCCCCCCCCCCCCCC(=O)OCC(CC)CCCC", "note": "(stereo not given)", "outcome": "inactive"}
{"smiles": "CC(=O)OCCC(C)CC(C)(C)C", "note": "(stereo not given)", "outcome": "inactive"}
{"smiles": "CCn1c2ccccc2c2cc(N)ccc21", "AC50": "5.42 µM (active)"}
{"smiles": "CCCCCCCCC=O", "outcome": "inactive"}
{"smiles": "OC1OC[C@@H](O)[C@H](O)[C@H]1O", "note": "(stereo not given in full)", "outcome": "inactive"}
{"smiles": "Cc1ccc2n[nH]nc2c1", "outcome": "inactive"}
{"smiles": "Nc1cc([N+](=O)[O-])ccc1Cl", "outcome": "inactive"}
{"smiles": "OC[C@H]1O[C@H](O[C@]2(CCl)O[C@H](CCl)[C@@H](O)[C@@H]2O)[C@H](O)[C@@H](O)[C@H]1Cl", "outcome": "inactive"}
{"smiles": "O=C(O)C[C@H](O)C[C@H](O)/C=C/c1c(C2CC2)nc2ccccc2c1-c1ccc(F)cc1", "outcome": "inactive"}
{"smiles": "CC1COc2ccccc2N1C(=O)C(Cl)Cl", "note": "(stereo not given)", "outcome": "inactive"}
{"smiles": "CC(C)Oc1ccccc1O", "outcome": "inactive"}
{"smiles": "Cc1ccc(O)c(C(C)(C)C)c1", "outcome": "inactive"}
{"smiles": "CC[Si](OC(C)=O)(OC(C)=O)OC(C)=O", "outcome": "inactive"}
{"smiles": "O=[N+]([O-])c1cc(C(F)(F)F)ccc1Cl", "outcome": "inactive"}
{"smiles": "C[C@H]1C[C@@H]2[C@H]([C@@H](O)C[C@@]3(C)[C@H]2CC[C@]3(O)C(=O)CO)[C@@]2(C)C=CC(=O)C=C12", "outcome": "inactive"}
{"smiles": "C=C[Si](OCC)(OCC)OCC", "outcome": "inactive"}
{"smiles": "C=C(C)C(=O)O[C@H]1C[C@@H]2CC[C@@]1(C)C2(C)C", "outcome": "inactive"}
{"smiles": "CC1CCC(C(C)CS)CC1S", "note": "(stereo not given)", "outcome": "inactive"}
{"smiles": "Cc1ccc(Nc2ccc(O)c3c2C(=O)c2ccccc2C3=O)cc1", "AC50": "1.06 µM (active)"}
